Test results reported in PubChem BioAssay AID1159577 (Broad Institute, 2015).
The campaign covered roughly 1,300 compounds. About 240 (18%) were called active. Roughly 8% stayed inconclusive and do not appear here. No rule for the calls is given here. A selection follows. Results with a measured potency or affinity are listed apart.

Assay: toxicity to human hepatoma HepG2 cells – cell-based, cherry-picked samples, cytotoxicity control, dose response (AID 1159577)
Details: HepG2 cytotoxicity counterscreen, plate reader; series mostly up to 19.5 µM

Compound | outcome
O=C(c1ccccn1)N1CC(=O)N2[C@H](C1)[C@@H](c1ccc(C#CCc3ccccc3)cc1)[C@@H]2CO | inactive
CCCN(C)C[C@@H]1Oc2cc(C#CC3CCCC3)ccc2S(=O)(=O)N([C@@H](C)CO)C[C@@H]1C | inactive
COc1ccc2c3c(n(C)c2c1)[C@@H](CO)N(S(C)(=O)=O)CC31CCN(C(=O)CN(C)C)CC1 | inactive
COc1ccc2c3c(n(C)c2c1)[C@@H](CO)N(C(=O)Nc1ccccc1F)CC31CCN(C)CC1 | inactive
COc1ccc2c3c(n(C)c2c1)[C@@H](CO)N(Cc1ccccc1)CC31CCN(S(=O)(=O)c2ccc(C)cc2)CC1 | inactive
COc1ccc2c3c(n(C)c2c1)[C@H](CO)N(C(=O)Nc1ccc(F)cc1)CC31CCN(C)CC1 | inactive
COc1ccc2c3c(n(C)c2c1)[C@@H](CO)N(C(=O)Nc1ccc(F)cc1)CC31CN(C(=O)c2ccccc2F)C1 | inactive
COc1ccc2c3c(n(C)c2c1)[C@H](CO)N(C(=O)Nc1ccc(F)cc1)CC31CN(C(=O)NC2CCCC2)C1 | inactive
COc1ccc2c3c(n(C)c2c1)[C@@H](CO)N(C(=O)Nc1ccc(F)cc1)CC31CCN(Cc2cccnc2)CC1 | inactive
COc1ccc2c3c(n(C)c2c1)[C@H](CO)N(C(=O)Nc1ccc(F)cc1)CC31CN(Cc2cccnc2)C1 | inactive
COc1ccc(-c2ccccc2[C@H]2[C@@H](C#N)N(C(=O)NC3CCCCC3)[C@H]2CO)cc1 | inactive
C[C@H](CO)N1C[C@H](C)[C@H](CN(C)S(=O)(=O)c2ccc([N+](=O)[O-])cc2)OCc2ccccc2-c2c(n(C)c3ccccc23)C1=O | inactive
CCNC(=O)c1cc2c(c(-c3cccc(-c4ccccc4F)c3)n1)[C@@H](CCO)N(C(=O)CC1CC1)C2 | inactive
C[C@H]1CN([C@@H](C)CO)C(=O)c2c(c3ccccc3n2C)-c2ccccc2CO[C@H]1CN(C)S(=O)(=O)c1ccc(Cl)cc1 | inactive
C[C@@H](C(=O)N(C)C[C@@H]1OCc2ccccc2-c2c(n(C)c3ccccc23)C(=O)N([C@@H](C)CO)C[C@@H]1C)c1ccccc1 | inactive
COc1cccc(S(=O)(=O)N(C)C[C@@H]2Oc3ncc(C#Cc4ccc(C(F)(F)F)cc4)cc3C(=O)N([C@H](C)CO)C[C@@H]2C)c1 | inactive
C[C@H](CO)N1C[C@H](C)[C@@H](CN(C)S(=O)(=O)c2ccccc2)Oc2ccc(NC(=O)Cc3cn(C)c4ccccc34)cc2C1=O | inactive
C[C@@H]1CN([C@H](C)CO)C(=O)c2cccc(NS(=O)(=O)c3ccccc3)c2O[C@H]1CN(C)Cc1ccc(Oc2ccccc2)cc1 | inactive
COc1cccc(NC(=O)N(C)C[C@H]2Oc3ncc(/C=C/c4ccccc4)cc3C(=O)N([C@@H](C)CO)C[C@@H]2C)c1 | inactive
COc1cccc(S(=O)(=O)N2CCC3(CC2)CN[C@@H](CO)c2[nH]c4cc(OC)ccc4c23)c1 | inactive
COc1ccc(CN2C[C@H](C)[C@H](OC)CN(C)C(=O)c3cc(NC(=O)c4nc5ccccc5s4)ccc3OC[C@@H]2C)cc1 | inactive
C[C@@H]1CN([C@H](C)CO)C(=O)c2cccc(NC(=O)c3nc4ccccc4s3)c2O[C@H]1CN(C)C(=O)NC1CCCCC1 | inactive

Compound | outcome
C[C@@H]1CN([C@H](C)CO)C(=O)c2c(c3ccccc3n2C)-c2ccccc2CO[C@H]1CN(C)S(=O)(=O)c1ccsc1 | inactive
CCC(=O)N1CC2(CCN(Cc3ccc(Cl)cc3)CC2)c2c(n(C)c3cc(OC)ccc23)[C@@H]1CO | inactive
CCCNC(=O)N1CC2(CCN(C(=O)CN(C)C)CC2)c2c(n(C)c3cc(OC)ccc23)[C@H]1CO | inactive
CC(C)(C)S(=O)N1Cc2cc(C(=O)N[C@@H]3CCN(Cc4ccccc4)C3)nc(-c3cccc(C#CCC4CCCC4)c3)c2[C@H]1CCO (stereo partly drawn) | inactive
COc1ccc(C#Cc2ccc3c(c2)O[C@@H](CN(C)C(=O)Nc2cccc(OC)c2)[C@H](C)CN([C@@H](C)CO)S3(=O)=O)cc1 | inactive
CO[C@@H]1CN(C)C(=O)c2cc(NC(=O)NC3CCCCC3)ccc2OC[C@@H](C)N(CCc2ccccc2)C[C@H]1C | inactive
COc1ccc2c3c([nH]c2c1)[C@@H](CO)N(Cc1cccc(F)c1)CC31CCN(Cc2ccccn2)CC1 | inactive
COc1ccc(C#Cc2ccc([C@H]3[C@@H](CO)N4CCCCN(C(=O)Nc5ccccc5F)C[C@@H]34)cc2)cc1 | inactive
COc1ccc(C#Cc2ccc([C@@H]3[C@@H](CO)N4CCCCN(C(=O)Nc5ccccc5F)C[C@@H]34)cc2)cc1 | inactive
N#C[C@@H]1[C@@H](c2ccccc2-c2ccccc2F)[C@H](CO)N1C(=O)C1CC1 | inactive
COCc1cn([C@@H]2C[C@@H]3O[C@@H](CO)CC[C@@H]3O[C@@H]2CCc2ccc(-c3ccc(OC)cc3)cc2)nn1 | inactive
O=C(Nc1cccc(F)c1)N[C@@H]1CC[C@@H](CCNS(=O)(=O)c2cccc(Cl)c2)O[C@@H]1CO | inactive
CC(C)NC(=O)N1[C@H](C#N)[C@H](c2ccc(-c3ccc(F)cc3)cc2)[C@@H]1CO | inactive
COc1ccc(-c2ccccc2[C@H]2[C@@H](C#N)N(C(=O)NC(C)C)[C@H]2CO)cc1 | inactive
CCCNC(=O)N1[C@H](C#N)[C@H](c2ccc(-c3cccc(OC)c3)cc2)[C@@H]1CO | inactive
COc1ccc(-c2ccc([C@H]3[C@H](C#N)N(C(=O)c4cccc(F)c4)[C@H]3CO)cc2)cc1 | inactive
CC(C)NC(=O)N1[C@H](C#N)[C@H](c2ccc(C#CC3CCCC3)cc2)[C@@H]1CO | inactive
CC(C)NC(=O)N1[C@H](C#N)[C@H](c2ccccc2-c2ccc(F)cc2)[C@@H]1CO | inactive
C[C@H]1CN([C@@H](C)CO)C(=O)c2c(c3ccccc3n2C)-c2ccccc2CO[C@@H]1CN(C)S(=O)(=O)c1ccc(C(F)(F)F)cc1 | inactive
C[C@H]1CN([C@@H](C)CO)C(=O)c2cc(NC(=O)Cc3cn(C)c4ccccc34)ccc2O[C@H]1CN(C)S(=O)(=O)c1ccccc1 | inactive
CO[C@H]1CN(C)C(=O)c2cc(NC(=O)c3ccc(F)cc3)ccc2OC[C@H](C)N(C(=O)c2ccc(F)cc2)C[C@H]1C | inactive
